Results on twelve compounds are retold here after PubChem BioAssay (NCI).

This is part of a sample that, as a whole, favours compounds with a hit. Of some 83,000 tested, about 20% had one in any assay.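 Negative percent growth values reflect cell death: -40 means 40% of the cells present at the start died, and -100 means all died.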 The source made the active and inactive calls. How the source made its calls: active means growth percent below 10; inactive means the rest.

The subject of this assay is MDA-MB-231 breast. The experiment in a line: NCI-60 one-dose screen, 48 h (100 = growth as untreated, 0 = no growth, -100 = all killed). To be noted: 10 µM unless noted.
`Cc1cc(-c2nc3ccccc3s2)ccc1NC(=O)COc1ccc(Cl)cc1`: the growth was 96.9% (inactive).
Under `C[C@H](CCC(=O)O)[C@H]1CC[C@H]2[C@@H]3CC[C@@H]4/C(=C\c5ccco5)C(=O)/C(=C\c5ccco5)C[C@]4(C)[C@H]3CC[C@]12C` stands 107% (inactive); under `COc1cc2c(c(OC)c1OC)-c1ccc(N=NC(N)=S)c(=O)cc1[C@@H](NC(C)=O)CC2`, 9.7% (active); under `c1ccc(CSc2ncnc3nc[nH]c23)nc1`, 97.6% (inactive).
For `CC(=O)Nc1ccc2c(c1)c(NC(C)=O)nn2C(=O)Nc1ccc(Cc2ccccc2)cc1`, the growth was 69.9% (inactive).
As for `COc1cc2c(=O)n(CC3CCCCC3)c3c4cc[nH]c4ncc3c2cc1OC`, the growth is 25.5% (inactive).
Under `COC1/C=C\OC2(C)Oc3c(C)c(O)c4c(O)c(c(CN(C)CCO)c(O)c4c3C2=O)NC(=O)/C(C)=C\C=C/C(C)C(O)C(C)C(O)C(C)C(OC(C)=O)C1C` (configuration not stated) stands 108% (inactive).
Under `Cc1cc(N/N=C/c2nc(-c3ccc(Cl)cc3)oc2C)c2cc(Cl)ccc2n1` stands 63.8% (inactive); under `C=C1CC[C@@H]2[C@](C)(COC(C)=O)[C@H](OC(C)=O)CC[C@@]2(C)[C@@H]1CC(NCc1ccc(F)cc1)C1=CCOC1=O` (some centres not stated), 60.9% (inactive).
In the case of `Cn1c2c(Cl)c(Cl)ccc2c2ccn3c(=O)c4ccccc4nc3c21` it was 99.5% (inactive); in that of `CCOC(=O)Cc1cnn(C)c1NC(=O)c1ccc(Cl)cc1NC(C)=O`, 112% (inactive); in that of `COc1ccc(-c2cc(NC(=O)Nc3ccc(O)cc3)no2)cc1`, 67.5% (inactive).
